# PubChem BioAssay (NCI)
# About 79,000 compounds went through this panel and 15% of them were active in at least one assay; those are over-represented in the sample as a whole. A number with no mark means an inactive call. The source made the active and inactive calls. No stated cut-off is given here; in the data, active means growth inhibition above about 70%; inactive means the rest. Where a SMILES comes first, the peptide text is derived from it. The star is where a group is joined. Boc = CC(C)(C)OC(=O)*
# Columns and labels:
# [1] = NCI Yeast Anticancer Drug Screen. Data for the rad50 strain (AID 155);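 further: 0% = growth of vehicle-only cultures of the same strain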; details: S. cerevisiae rad50 strain growth inhibition; at 50.0 µM; hits give high values
# Method in brief: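 Vehicle-treated cultures provide the reference for the growth inhibition reported for compound-exposed, repair-deficient yeast.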
# [2] = NCI Yeast Anticancer Drug Screen. Data for the mec2-1 strain (AID 157); details: S. cerevisiae mec2-1 strain, at 50.0 µM, hits give high values
# Method in brief: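 Compounds were applied to mec2-1 yeast cells. Their growth was then compared with that of vehicle-treated cultures to give growth inhibition.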
# [3] = NCI Yeast Anticancer Drug Screen. Data for the sgs1 mgt1 strain (AID 161);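 further: 0% = growth of cultures given vehicle only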; details: S. cerevisiae sgs1 mgt1 strain, at 50.0 µM, hits give high values
# Method in brief: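 Growth of a repair-deficient yeast mutant was monitored after compound treatment and expressed as inhibition relative to vehicle-treated cultures.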
# [4] = NCI Yeast Anticancer Drug Screen. Data for the cln2 rad14 strain (AID 165);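 further: 0% = growth equal to vehicle treated cultures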; details: S. cerevisiae cln2 rad14 strain, at 50.0 µM, hits give high values
# Method in brief: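 Strain: cln2 rad14 yeast, altered in cell cycle control and DNA damage repair. Read-out: growth inhibition vs vehicle.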
# [5] = NCI Yeast Anticancer Drug Screen. Data for the bub3 strain (AID 167); details: S. cerevisiae bub3 mutant strain, at 50.0 µM, hits give high values
# Method in brief: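 Mutant yeast screening strain plus compound; vehicle-treated cultures serve as the 0% inhibition reference.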
# [6] = NCI Yeast Anticancer Drug Screen. Data for the mlh1 rad18 strain (AID 175); details: S. cerevisiae mlh1 rad18 strain growth inhibition; at 50.0 µM; hits give high values
# Method in brief: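 A repair-deficient yeast strain is exposed to test compound, and growth is scored relative to vehicle-treated controls.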
Structure (SMILES),growth inhibition [1],growth inhibition [2],growth inhibition [3] [%],growth inhibition [4] [%],growth inhibition [5] [%],growth inhibition [6]
O=c1oc(=O)c2c1ccc1c2cc2ccc3cccc4ccc1c2c34,-17.9%,-10.4%,-8.2,-35.1,-11.2,-11.1%
O=C(CCN1CCCCC1)c1cc2cc([N+](=O)[O-])ccc2oc1=O,55.1%,29.6%,23.2,-17.8,47,32.6%
NC(CO)C(O)C(O)C(O)CO (stereo unspecified),6.8%,4.5%,3.35,6.7,2.35,-0.45%
Cc1cc(Cl)ccc1N1C(=O)C(=O)C(c2nc3ccccc3s2)C(=O)C1=O,-4.1%,13.7%,17.9,-6.1,2.2,12.5%
CC(C)(C)OC(=O)CN1C(=O)CCC1=O,6.25%,8.65%,20.2,-26.1,4.45,-5.15%
Nc1cc(C(F)(F)F)ccc1[N+](=O)[O-],14.2%,-10.2%,8,-7.25,8.85,22.4%
C=C1C(=O)OC2C=C(C)CC3C=C(CCC=C(C)CCC12)C(=O)O3 (stereo unspecified),0.5%,-33.5%,-13.2,4.9,-27.8,-17.7%
Cc1cc(=O)[nH]c2c1CCCC2,-13.7%,10.8%,10,-38.4,-26.6,8.25%
NC=O,-9.45%,11.2%,7.1,-1.4,-0.15,-11.7%
Cn1cnc2cc3c(cc2c1=O)nc1n3CCCC1,-1.7%,-2.5%,-12.6,-12.4,-6.75,-6.8%
CN(Cc1cnc2nc(N)nc(N)c2n1)c1ccc(C(=O)NC(CCC(=O)NC(CCC(=O)NC(CCC(=O)NC(CCC(=O)O)C(=O)O)C(=O)O)C(=O)O)C(=O)O)cc1 (stereo unspecified),42.8%,-19.8%,-35.9,-26.1,-41.6,-12.5%
CC1=C(c2cc(C(=O)Nc3cccc(Cl)c3)nc(NC#N)n2)Sc2ccccc2N1,25.6%,0.9%,-0.7,16.4,4.75,33.5%
O=C1OC(=O)C2=C1C1C=CC2CC1,3.4%,-7.05%,3,0,-9.05,13.4%
CCOCC1c2ccccc2CCN1Cc1c[nH]c2ccccc12 (stereo unspecified),9.65%,-21.2%,-2.85,-5.15,0.6,-4.55%
O=C(c1ccccc1)C(Br)C(Br)c1ccc([N+](=O)[O-])cc1 (stereo unspecified),14.7%,39.9%,31.4,24.2,-1.9,21.6%
O=C(O)C1CCC(C(=O)O)CC1.[NH-]C1CCCCC1[NH-].[Pt+2] (stereo unspecified),45.6%,-29.9%,-1.15,6.9,-19.9,-70.4%
Nc1nc(CCC(=O)O)cs1,-6.85%,-14.4%,4.9,-24.1,-1.45,-18.7%
Nc1cc(Cl)ccc1N1C(=O)C=CC1=O,-26.6%,-14.8%,1.25,-6.25,-9.1,18.6%

Structure (SMILES),growth inhibition [1],growth inhibition [2],growth inhibition [3] [%],growth inhibition [4] [%],growth inhibition [5] [%],growth inhibition [6]
CCCCNC(=O)NC1CC(OC2CC(O)(C(C)=O)Cc3c(O)c4c(c(O)c32)C(=O)c2c(OC)cccc2C4=O)OC(C)C1O (stereo unspecified),30.2%,14.9%,22.9,0.8,1.25,29.9%
COc1cc2c(c(OC)c1OC)-c1ccc(OC)c(=O)cc1C(NC(=O)CCCCCNc1ccc(N=[N+]=[N-])cc1[N+](=O)[O-])CC2 (stereo unspecified),88.5% (active),84.4% (active),45,36,12.8,84.3% (active)
N#Cc1c(-c2cccn(-c3ccccc3)c2=O)cc(-c2ccccc2)[nH]c1=O,1.55%,-5.65%,-5.7,-19.1,0.9,9.1%
N#CCc1nc2ccccc2[nH]1,7.95%,-6.95%,-9.35,3.1,6.25,3.3%
BrC1CC2CCCCC2CC1Br (stereo unspecified),-1.45%,22.3%,21.4,-9.75,8.8,9.65%
O=C(O)/C=C(/CC(=O)O)c1ccc(O)cc1,-14.9%,-21.7%,-9.9,-4.55,-18.6,-14.3%
OC(CNc1ncccn1)(c1ccccc1)c1ccccc1,-0.25%,-24.8%,-0.7,13,8.8,-17.1%
CN(C)c1ccccc1CC(=O)Nc1ccccc1,-12.6%,4.45%,-5.85,-21.8,1.9,3.1%
NC(Cc1ccccc1)C(=O)Nc1cccnc1 (stereo unspecified),-17.4%,15.2%,7.75,-44.6,15.8,-5.75%
O/N=C/c1cc2c(cc1Br)OCO2,-4.2%,-9.9%,-18.9,-9.75,-16.9,-17.6%
CCNC(=O)C(C(=O)O)c1ccccc1 (stereo unspecified),1.8%,-5.55%,5.15,-21.1,-13.9,5.2%
COC(=O)c1cc(NS(=O)(=O)c2ccc(N)cc2)cc(C(=O)OC)c1,-12.6%,-24.2%,-7.5,4.7,-14.8,-24.6%
COC(=O)C(Cc1c[nH]c2ccccc12)NC(=O)C(Cc1c[nH]c2ccccc12)NC(=O)C(Cc1c[nH]c2ccccc12)NC(=O)OC(C)(C)C (stereo not drawn) (Boc-Trp-Trp-Trp-OMe; configuration not given here),-22.9%,-16.6%,-2.45,10,-3.6,1.5%
CC(=O)NC(C(=O)NC(C)C(=O)N1CCCC1C(=O)O)C(C)C (stereo not drawn) (Ac-Val-Ala-Pro-OH; configuration not given here),19.1%,-19.5%,-1.1,15.1,0.6,-3.65%
CCOC(=O)C(/C(=N/NC(=O)OC)C(=O)Nc1ccc(C(C)=O)cc1)c1cnc2ccccc2n1 (stereo unspecified),0.9%,-40.9%,-26.6,26.1,-1.5,0.25%
O=C(Nc1ccc(C(=O)O)cc1)OCc1ccccc1,1.65%,8.75%,15.5,-36,2.5,-7.7%
O=C1CC2CC(=O)C(S(=O)c3ccccc3)C2C1 (stereo unspecified),6.25%,11.7%,20.1,3.35,-1.6,18.6%
CC(C)(C)N(OC(=O)c1ccc(C#N)cc1)c1ccccc1,15.4%,11.6%,3.55,7.75,4.2,3.35%
